In PubChem BioAssay AID1159580 (chemical genetic matrix, 2015):
In all, about 5,500 compounds went through this assay and about 2,000 (36%) were called active. Roughly 18% stayed inconclusive and do not appear here. No stated cut-off is given here; in the data, active means normalized growth mostly below about 0.91 (no sharp cut-off); inconclusive means no clear call, values can overlap the other calls; inactive means mostly above about 0.92. Some of the results follow.

Experiment: chemical genetic growth profiling, strain panel (AID 1159580);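 further: tested at 20 µM; growth read once vehicle control cultures reached saturation at 30 °C; 1 = growth at the plate median or of vehicle wells; lower values mean less growth of the strain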
Settings: growth OD

Measured: normalized growth

CC/C(=C(/CC)c1ccc(O)cc1)c1ccc(O)cc1
active: S. cerevisiae deletion strains, locus YLR039C, strain RIC1, hits give low values 0.481 | S. cerevisiae deletion strains, locus YLR262C, strain YPT6 (second series), hits give low values 0.485 | S. cerevisiae deletion strains, locus YLR262C, strain YPT6, hits give low values 0.439 | S. cerevisiae deletion strains, locus YLR320W, strain mms22, hits give low values 0.84 | S. cerevisiae deletion strains, locus YMR307W, strain GAS1, hits give low values 0.569 | S. cerevisiae deletion strains, locus YNL071W, strain lat1, hits give low values 0.913 | S. cerevisiae deletion strains, locus YOR184W, strain ser1, hits give low values 0.812 | S. cerevisiae deletion strains, locus YOR270C, strain vph1, hits give low values 0.728
inactive: S. cerevisiae deletion strains, locus YKL009W, strain mrt4, hits give low values 0.916 | S. cerevisiae deletion strains, locus YKL068W, hits give low values 1.01 | S. cerevisiae deletion strains, locus YKL085W, strain MDH1 (second series), hits give low values 0.973 | S. cerevisiae deletion strains, locus YKL085W, strain MDH1, hits give low values 0.973 | S. cerevisiae deletion strains, locus YKL160W, strain elf1, hits give low values 0.955 | S. cerevisiae deletion strains, locus YKL190W, strain CNB1, hits give low values 1 | S. cerevisiae deletion strains, locus YKR001C, strain vps1, hits give low values 0.987 | S. cerevisiae deletion strains, locus YKR026C, strain gcn3, hits give low values 1.02 | S. cerevisiae deletion strains, locus YKR091W, strain srl3, hits give low values 1.01 | S. cerevisiae deletion strains, locus YLL001W, strain dnm1, hits give low values 1 | S. cerevisiae deletion strains, locus YLL026W, hits give low values 1 | S. cerevisiae deletion strains, locus YLL041C, strain sdh2, hits give low values 1.02 | S. cerevisiae deletion strains, locus YLR027C, strain aat2, hits give low values 1.01 | S. cerevisiae deletion strains, locus YLR058C, strain SHM2, hits give low values 0.943 | S. cerevisiae deletion strains, locus YLR102C, strain apc9, hits give low values 1.01 | S. cerevisiae deletion strains, locus YLR113W, strain HOG1, hits give low values 0.963 | S. cerevisiae deletion strains, locus YLR221C, strain rsa3, hits give low values 0.956 | S. cerevisiae deletion strains, locus YLR258W, strain gsy2, hits give low values 0.963 | S. cerevisiae deletion strains, locus YLR268W, strain sec22, hits give low values 0.945 | S. cerevisiae deletion strains, locus YLR330W, strain CHS5, hits give low values 0.981 | S. cerevisiae deletion strains, locus YLR342W, strain FKS1 (second series), hits give low values 0.89 | S. cerevisiae deletion strains, locus YLR342W, strain FKS1, hits give low values 1.01 | S. cerevisiae deletion strains, locus YLR357W, strain rsc2, hits give low values 1.14 | S. cerevisiae deletion strains, locus YLR370C, strain arc18, hits give low values 1.01 | S. cerevisiae deletion strains, locus YLR371W, strain rom2, hits give low values 1.02 | S. cerevisiae deletion strains, locus YLR384C, strain iki3, hits give low values 1.02 | S. cerevisiae deletion strains, locus YLR418C, strain cdc73, hits give low values 0.956 | S. cerevisiae deletion strains, locus YML016C, strain PPZ1, hits give low values 1.01 | S. cerevisiae deletion strains, locus YML032C, strain rad52, hits give low values 0.914 | S. cerevisiae deletion strains, locus YML120C, strain ndi1, hits give low values 1.01 | S. cerevisiae deletion strains, locus YML124C, strain tub3, hits give low values 1.01 | S. cerevisiae deletion strains, locus YMR058W, strain fet3, hits give low values 0.974 | S. cerevisiae deletion strains, locus YMR078C, strain ctf18, hits give low values 1 | S. cerevisiae deletion strains, locus YMR125W, strain sto1, hits give low values 1.09 | S. cerevisiae deletion strains, locus YMR129W, hits give low values 1.02 | S. cerevisiae deletion strains, locus YMR205C, strain PFK2, hits give low values 0.943 | S. cerevisiae deletion strains, locus YMR223W, strain ubp8, hits give low values 0.942 | S. cerevisiae deletion strains, locus YMR231W, strain pep5, hits give low values 1.03 | S. cerevisiae deletion strains, locus YNL067W, strain RPL9B, hits give low values 0.933 | S. cerevisiae deletion strains, locus YNL153C, strain GIM3, hits give low values 0.918 | S. cerevisiae deletion strains, locus YNL183C, strain NPR1, hits give low values 0.921 | S. cerevisiae deletion strains, locus YNL209W, strain ssb2, hits give low values 0.981 | S. cerevisiae deletion strains, locus YNL233W, strain BNI4, hits give low values 0.896 | S. cerevisiae deletion strains, locus YNL248C, strain rpa49, hits give low values 1.02 | S. cerevisiae deletion strains, locus YNL250W, strain rad50, hits give low values 1 | S. cerevisiae deletion strains, locus YNL271C, strain bni1, hits give low values 1 | S. cerevisiae deletion strains, locus YNL298W, strain CLA4, hits give low values 0.914 | S. cerevisiae deletion strains, locus YNL307C, strain MCK1, hits give low values 0.995 | S. cerevisiae deletion strains, locus YNL322C, strain KRE1 (second series), hits give low values 1.03 | S. cerevisiae deletion strains, locus YNL322C, strain KRE1, hits give low values 0.992 | S. cerevisiae deletion strains, locus YNR049C, strain mso1, hits give low values 1.01 | S. cerevisiae deletion strains, locus YNR052C, strain pop2, hits give low values 0.99 | S. cerevisiae deletion strains, locus YOL006C, strain TOP1, hits give low values 0.73 | S. cerevisiae deletion strains, locus YOL012C, strain htz1 1.4 | S. cerevisiae deletion strains, locus YOL147C, strain pex11, hits give low values 1.02 | S. cerevisiae deletion strains, locus YOR001W, strain rrp6, hits give low values 0.997 | S. cerevisiae deletion strains, locus YOR061W, strain CKA2, hits give low values 0.976 | S. cerevisiae deletion strains, locus YOR069W, strain VPS5, hits give low values 1 | S. cerevisiae deletion strains, locus YOR070C, strain gyp1, hits give low values 0.945 | S. cerevisiae deletion strains, locus YOR080W, strain dia2, hits give low values 1.02 | S. cerevisiae deletion strains, locus YOR083W, strain WHI5, hits give low values 0.948 | S. cerevisiae deletion strains, locus YOR106W, strain vam3, hits give low values 0.951 | S. cerevisiae deletion strains, locus YOR136W, strain idh2, hits give low values 1.01 | S. cerevisiae deletion strains, locus YOR144C, strain elg1, hits give low values 1.01 | S. cerevisiae deletion strains, locus YOR231W, strain MKK1, hits give low values 0.976 | S. cerevisiae deletion strains, locus YOR265W, strain rbl2, hits give low values 0.999 | S. cerevisiae deletion strains, locus YOR290C, strain snf2, hits give low values 0.961 | S. cerevisiae deletion strains, locus YOR316C, strain cot1, hits give low values 1 | S. cerevisiae deletion strains, locus YPL051W, strain arl3, hits give low values 0.919 | S. cerevisiae deletion strains, locus YPL055C, strain LGE1, hits give low values 0.811 | S. cerevisiae deletion strains, locus YPL078C, strain atp4, hits give low values 0.953 | S. cerevisiae deletion strains, locus YPL106C, strain sse1, hits give low values 1.12 | S. cerevisiae deletion strains, locus YPL240C, strain hsp82, hits give low values 1.01 | S. cerevisiae deletion strains, locus YPL256C, strain CLN2, hits give low values 0.977 | S. cerevisiae deletion strains, locus YPR119W, strain clb2, hits give low values 1 | S. cerevisiae deletion strains, locus YPR141C, strain kar3, hits give low values 1.03 | S. cerevisiae deletion strains, locus YPR163C, strain tif3, hits give low values 1.02 | S. cerevisiae deletion strains, locus YPR167C, strain met16, hits give low values 1 | S. cerevisiae deletion strains, strain wtn01, hits give low values 0.971 | S. cerevisiae strains, strain wild type, hits give low values 0.948
